From PMC7826789 (International Journal of Molecular Sciences, 2021)

What was measured:
Settings in all cases: Compound Concentration (nM):1000
NEK3 = test system: NEK3
NEK4 = test system: NEK4
NEK5 = test system: NEK5
NEK6 = test system: NEK6
NEK7 = test system: NEK7
NEK9 = test system: NEK9
NIK = test system: T1, NIK
T1 construct: gene MAP3K14

NIM1 = test system: T2, NIM1
T2 construct: gene MGC42105

NLK = test system: NLK
OSR1 = test system: T3, OSR1
T3 construct: gene OXSR1

PAK1 = test system: PAK1
PAK2 = test system: PAK2
PAK3 = test system: PAK3
PAK4 = test system: PAK4
PAK6 = test system: PAK6
PAK7 = test system: PAK7
PCTK1 = test system: T4, PCTK1
T4 construct: gene CDK16

PCTK2 = test system: T5, PCTK2
T5 construct: gene CDK17

PCTK3 = test system: T6, PCTK3
T6 construct: gene CDK18

PDGFRA = test system: PDGFRA
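Further: KINOMEscan scanMAX binding as percent activity remaining versus control; lower means stronger binding.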

Row | SMILES | Percent Control (NEK3) | Percent Control (NEK4) | Percent Control (NEK5) | Percent Control (NEK6) | Percent Control (NEK7) | Percent Control (NEK9) | Percent Control (NIK) | Percent Control (NIM1) | Percent Control (NLK) | Percent Control (OSR1) | Percent Control (PAK1) | Percent Control (PAK2) | Percent Control (PAK3) | Percent Control (PAK4) | Percent Control (PAK6) | Percent Control (PAK7) | Percent Control (PCTK1) | Percent Control (PCTK2) | Percent Control (PCTK3) | Percent Control (PDGFRA)
1 | COc1cc2ncnc(Nc3ccc4c(cnn4Cc4ccccc4)c3)c2cc1OC.Cl [GW282449A] | 100% | 100% | 100% | 100% | 96% | 100% | 100% | 100% | 100% | 100% | 100% | 100% | 30% | 100% | 100% | 100% | 100% | 100% | 100% | 83%
2 | NS(=O)(=O)c1ccc(N/N=C2\C(=O)Nc3ccc(Cl)cc32)cc1 [GW280670X] | 100% | 100% | 100% | 100% | 100% | 100% | 100% | 100% | 100% | 100% | 100% | 100% | 100% | 100% | 100% | 100% | 26% | 100% | 100% | 28%
3 | O=C(Nc1n[nH]c2nc(-c3ccc(O)cc3)c(Br)cc12)C1CC1 [SB-725317] | 100% | 88% | 100% | 100% | 86% | 98% | 100% | 84% | 54% | 100% | 89% | 60% | 71% | 100% | 100% | 100% | 24% | 62% | 77% | 29%
4 | CN1CCN(C(=O)c2ccc(NC(=O)Nc3ccc(N(C)c4ccnc(Nc5ccc(CS(C)(=O)=O)cc5)n4)cc3)cc2)CC1.Cl [GW830263A] | 66% | 85% | 82% | 100% | 93% | 62% | 100% | 99% | 80% | 98% | 92% | 50% | 0% | 46% | 92% | 67% | 76% | 91% | 96% | 2%
5 | CCS(=O)(=O)c1ccc(OC)c(Nc2ncc(-c3cccc(F)c3)o2)c1 [GW621970X] | 100% | 100% | 95% | 100% | 100% | 100% | 93% | 100% | 100% | 100% | 100% | 100% | 100% | 100% | 100% | 100% | 100% | 100% | 81% | 49%
6 | NS(=O)(=O)c1ccc(N/N=C2\C(=O)Nc3ccc(C(=O)NCc4ccncc4)cc32)cc1 [GW300657X] | 84% | 89% | 92% | 97% | 62% | 64% | 95% | 72% | 96% | 75% | 100% | 100% | 63% | 100% | 81% | 87% | 0.2% | 22% | 68% | 27%
7 | CN(C)CCNC(=O)Nc1ccc(N(C)c2ccnc(Nc3ccc(CS(C)(=O)=O)cc3)n2)cc1.Cl [GW830900A] | 63% | 100% | 91% | 96% | 93% | 96% | 88% | 88% | 82% | 100% | 99% | 79% | 2.1% | 71% | 90% | 71% | 100% | 100% | 100% | 2%
8 | COc1cc(C)c(N(C)C(=O)CN(C)C)cc1Nc1nc(Nc2cccc(F)c2C(N)=O)c2cc[nH]c2n1 [GSK2219385] | 94% | 100% | 94% | 100% | 91% | 90% | 100% | 80% | 95% | 100% | 100% | 74% | 100% | 100% | 96% | 82% | 79% | 100% | 100% | 100%
9 | C/C(Nc1ccc(S(N)(=O)=O)cc1)=C1/C(=O)Nc2ccccc21 [GW335962X] | 96% | 77% | 97% | 100% | 95% | 95% | 78% | 86% | 87% | 94% | 82% | 80% | 64% | 89% | 85% | 100% | 23% | 100% | 78% | 6.1%
10 | COC(=O)Nc1nc2ccc(Oc3ccc(NC(=O)Nc4cc(C(F)(F)F)ccc4F)cc3)cc2s1.Cl [GW693917A] | 87% | 83% | 76% | 100% | 100% | 50% | 80% | 79% | 95% | 100% | 100% | 100% | 43% | 100% | 82% | 91% | 74% | 72% | 78% | 11%
11 | Cl.O=C(O[C@H]1CN[C@H](C#Cc2cc3ncnc(Nc4ccc5c(cnn5Cc5ccccc5)c4)c3s2)C1)N1CCOCC1 [GSK200398A] | 94% | 100% | 100% | 100% | 98% | 95% | 100% | 89% | 93% | 100% | 100% | 100% | 63% | 100% | 100% | 89% | 83% | 96% | 100% | 83%
12 | C[C@@H](Oc1cc(-n2cnc3ccc(OC4CCN(C)CC4)cc32)sc1C(N)=O)c1ccccc1Cl [GSK579289A] | 92% | 79% | 63% | 100% | 69% | 19% | 82% | 51% | 100% | 100% | 100% | 84% | 0% | 100% | 75% | 74% | 94% | 94% | 86% | 54%
13 | CC(C)COC(=O)c1ccc2c(c1)/C(=C/Nc1ccc(S(N)(=O)=O)cc1)C(=O)N2 [GW416981X] | 95% | 90% | 100% | 100% | 100% | 83% | 95% | 86% | 100% | 100% | 100% | 100% | 100% | 100% | 100% | 97% | 0.6% | 16% | 60% | 55%
14 | CCS(=O)(=O)c1ccc(OC)c(Nc2ncc(-c3cccc(OC)c3)o2)c1 [GW580509X] | 100% | 100% | 100% | 100% | 100% | 100% | 92% | 100% | 100% | 100% | 100% | 100% | 100% | 100% | 96% | 100% | 100% | 100% | 100% | 69%
15 | NS(=O)(=O)c1ccc(N/N=C2\C(=O)Nc3ccc(C(=O)NCCc4c[nH]cn4)cc32)cc1 [GW300660X] | 78% | 80% | 100% | 100% | 100% | 100% | 74% | 14% | 100% | 100% | 100% | 81% | 100% | 100% | 100% | 100% | 2.2% | 100% | 100% | 54%
16 | CC1=C(C(=O)Nc2ccc3[nH]ncc3c2)C(c2ccc3ccccc3c2)CC(=O)N1 (stereo not shown) [GSK270822A] | 70% | 84% | 100% | 100% | 77% | 70% | 82% | 77% | 98% | 74% | 85% | 93% | 79% | 85% | 89% | 83% | 89% | 100% | 96% | 100%
17 | COc1cccc(-n2ncc3c(N/N=C/c4ccncc4)ncnc32)c1 [GW784752X] | 86% | 100% | 100% | 100% | 92% | 90% | 100% | 86% | 91% | 99% | 100% | 100% | 100% | 100% | 96% | 100% | 25% | 70% | 100% | 36%
18 | COc1cc2ncn(-c3cc(O[C@H](C)c4ccccc4Cl)c(C(N)=O)s3)c2cc1OC [GSK237701A] | 85% | 88% | 9.1% | 100% | 63% | 19% | 100% | 48% | 98% | 78% | 98% | 93% | 7.6% | 93% | 88% | 100% | 90% | 100% | 100% | 24%
19 | COc1ccc2[nH]c3c4[nH]c5ccc(OC)cc5c4c4c(c3c2c1)C(=O)NC4=O [GW296115X] | 67% | 85% | 76% | 87% | 92% | 100% | 20% | 100% | 52% | 100% | 70% | 91% | 4.2% | 90% | 100% | 91% | 99% | 72% | 80% | 11%
20 | Cc1cc(O)cc(C)c1/C=C/c1cncc(C(N)=O)c1 [GW435821X] | 89% | 86% | 100% | 100% | 100% | 100% | 100% | 100% | 92% | 100% | 99% | 100% | 84% | 100% | 98% | 100% | 100% | 100% | 93% | 18%
